Most compounds without a hit are left out; they make up all but 3.1% or so of the library.
pS6 MEF inh: mTORC1 pathway inhibition measured by phospho-rpS6; Tsc2-/- p53-/- MEF, phospho-rpS6 immunofluorescence/PI, 24 h; 0.78% of 44,000 active; Potency, µM (titrated, usually from 38.3 µM), for the others: at the highest dose activity change, negative = inhibition, actives largely listed as inhibitors;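 note: plate controls were DMSO for no effect and rapamycin for full effect; nearly all actives have a fitted effect of over 50% in size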
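Compounds act on Tsc2-/-, p53-/- fibroblasts carrying an empty vector for 24 h before fixation and dual staining for phospho-S6 and DNA (propidium iodide). Values are percentages of cells above a rapamycin-defined pS6/PI threshold.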
p53null 32C kill: kills p53 null cells at the permissive temperature; AID 903; H1299-neo p53 null cells, ATP luminescence, 24 h, 32C; 0.62% of 55,000 active; Potency, µM (titrated, usually from 46.1 µM), without a hit: top-dose activity change, negative = cytotoxicity, actives largely listed as cytotoxic;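 note: 0% = DMSO only and -100% = full killing by 100 µM tamoxifen; nearly all actives have a fitted effect of over 55% in size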
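H1299-neo (p53 null) cells, 600/well, treated 24 h at 32C with compound up to 46 uM; ATPlite luminescence viability, normalized to DMSO and 100 uM tamoxifen; AC50 by Hill fit.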
PMP22 txn: modulates PMP22 transcription in S16 Schwann cells | S16 Pmp22-F2sN Schwann cells, FLuc/NLuc coincidence luminescence, 24 h | Potency, µM (titrated, usually from 57.5 µM), for inactives: at the top dose activity change, negative = inhibition, actives largely listed as inhibitors | 2% of 43,000 active | AID 1508649; active = clear falling dose curves in both reporters; inconclusive = both reporters move, but less clearly or upward; inactive = either reporter flat; the % is the NLuc reporter signal
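Luminescent read-out of sequential FLuc and NLuc signals from a reporter embedded in the Pmp22 3' UTR of S16 Schwann cells, taken after 24 h compound exposure at 37C; compounds reducing both signals score as inhibitors of expression.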
S16 F2sN tox: toxic to S16 Pmp22-F2sN Schwann cells. S16 Pmp22-F2sN Schwann cells (luciferase reporters placed in the Pmp22 gene) viability, CellTiter-Glo, 24 h. Potency, µM (titrated, usually from 57.5 µM), without a hit: at the highest dose activity change, negative = cytotoxicity, hits mostly cytotoxic. 0.48% of 43,000 active; note: nearly all actives have a fitted effect of over 65% in size
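Luminescence from CellTiter-Glo, read by CCD camera after a 15 min room-temperature incubation, served as the viability signal. Reporter Schwann cells (S16 Pmp22-F2sN) had been treated with pin-transferred compounds for 24 h at 37C.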
OvCa metastasis: ovarian cancer metastasis inhibition, 3D TME model | SKOV3ip1-GFP adhesion/invasion on 3D omental model, fluorescence | Potency, µM (highest dose often 45.8 µM), inactives show at the highest dose activity change, negative = inhibition, hits mostly inhibitors | 0.1% of 46,000 active | AID 1963576;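 note: plate controls were DMSO wells for no effect and tomatine positive control wells for full effect; nearly all actives have a fitted effect of over 65% in size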
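Primary human omental fibroblast/mesothelial 3D culture pre-formed 48 h. SKOV3ip1-GFP cells added with compounds (0.36-46 umol/L), incubated 2 h RT/16 h 37 C, fixed; GFP cells quantified at 488/509 nm.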
p53null 39C kill: selectivity test: cytotoxicity in p53 null cells, nonpermissive temperature | H1299 p53-null (neo) cells, 39C, ATPlite viability, 24 h | Potency, µM (doses to about 46.1 µM), for inactives: top-dose activity, negative = cell killing, hits mostly cytotoxic | AID 904 | 0.97% of 55,000 active;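 note: 0% = DMSO only and -100% = full killing by 100 µM tamoxifen; nearly all actives have a fitted effect of over 50% in size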
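Concentration-response (up to 46 uM) was run for 24 h at the nonpermissive 39C on H1299-p53A138V or H1299-neo cells. ATP content was measured with ATPlite luminescence. AC50 values were Hill-modeled after normalizing between DMSO and 100 uM tamoxifen killing.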
Active calls of the source: *; i = inactive; u = inconclusive; x = no result shown. Unless noted, calls come from the whole dose curve; as a rule, active = well fitted curve in the direction sought with a large enough effect; inconclusive = small, poorly fitted or top-dose-only effect, or another doubt; inactive = no such curve, though single readings can be large; an effect the other way counts as inactive or inconclusive. Unless noted, % is set by controls: 0 for no effect and ±100 for the full control effect; potency is the fitted concentration of half-maximal effect.

SMILES | pS6 MEF inh | p53null 32C kill | PMP22 txn | S16 F2sN tox | OvCa metastasis | p53null 39C kill
CCOc1ccc(OCC)c(NC(=O)c2nnn(Cc3cc(Br)ccc3OC)c2N)c1 | 4.3% | -6.9% | -16.0% | 14.5% | i | -27.7%
Cc1cc(C)c(S(=O)(=O)NCC(c2ccco2)S(=O)(=O)c2cccs2)c(C)c1 (stereo unspecified) | -4.7% | 11.0% | u | 17.8µM* | -3.8% | 2.6%
COc1ccc(-c2cc(C(F)(F)F)nc(SCCC(=O)Nc3cc(C)ccc3O)n2)cc1 | -14.6% | -2.5% | u | 11.9% | -3.6% | 11.2µM*
COc1ccc(NC(=O)Cn2c(SCc3ccc(C)cc3)nc3cccnc32)cc1OC | -19.5% | 3.55µM* | u | -18.3% | -4.1% | 5.01µM*
O=C(Cn1cc(S(=O)(=O)Cc2cccc(Cl)c2)c2ccccc21)Nc1ccccc1C(F)(F)F | 18.5µM* | -3.9% | u | u | i | -12.2%
Cc1ccc(C(=O)Nc2ccccc2C(=O)O)cc1S(=O)(=O)N1CCCCCC1 | 6.3% | 5.01µM* | -29.8% | 8.4% | 1.7% | 10µM*
COc1ccc(N2CCN(C(=O)C3CCCN(S(=O)(=O)c4ccc5c(c4)oc(=O)n5C)C3)CC2)cc1 (stereo unspecified) | -1.4% | -5.0% | u | -4.9% | 7.7% | -11.9%
Cc1cc(Nc2nc(N[C@@H](C)c3ncc(F)cn3)ncc2Cl)n[nH]1 | x | x | x | x | 8.6% | x
CCNC(=O)c1c(NC(=O)c2nc(S(=O)(=O)CC)ncc2Cl)sc2c1CCCC2 | u | 18.6% | 4.47µM* | 4.47µM* | u | 25.1µM*
COc1ccc(C(=O)/C=C/c2cn(CC(O)CN3CCCCCC3)c3ccccc23)cc1OC (stereo unspecified) | -15.4% | 0.7% | u | -19.8% | -15.1% | u
CON=C(C(=O)N[C@@H]1C(=O)N2C(C(=O)O)=C(Cn3ccc(=N)n3CCO)CS[C@H]12)c1csc(N)n1 | x | x | x | x | -9.4% | x
Cc1cn([C@@H]2O[C@H](CO)[C@@H](O)[C@H]2F)c(=O)[nH]c1=O | x | x | x | x | 6.1% | x
Cc1cccc(N2CCN(c3ncnc4onc(C)c34)CC2C)c1 (stereo unspecified) | -1.8% | u | 11.3µM* | u | -3.6% | u
CCOC(=O)c1ccc(N2C(=O)c3n[nH]c(-c4ccco4)c3C2c2ccc(O)c(OCC)c2)cc1 (stereo unspecified) | u | 7.8% | u | u | -1.7% | 26.8%
Cc1ccc(CSc2nc3ccncc3n2Cc2nc(-c3ccccc3C)oc2C)cc1 | -6.8% | 7.94µM* | u | u | 44.3% | 6.31µM*
CCOC(CN1C(=O)[C@](CC(=O)Nc2ccc(C)cc2)(NC(=O)Nc2ccc(C)cc2)c2ccccc21)OCC | x | x | x | x | -1.2% | x
Cc1cc(C)cc(NC(=O)Cn2cc(C(=O)C3CCCCC3)c3ccccc32)c1 | -25.3% | -17.9% | u | 2.1% | 5.7% | u
Cc1nc2c(-c3ccccc3)c(C)[nH]n2c(=O)c1Cc1ccc(C(C)C)cc1 | 4.6% | x | u | 8.91µM* | u | x
C[N+]1(C)[C@@H]2C[C@@H](OC(=O)C(O)(c3cccs3)c3cccs3)C[C@H]1[C@@H]1O[C@@H]12 | x | x | x | x | 5.7% | x
Cc1ccc(Cl)cc1N1CCN(CCNC(=O)Nc2ccc(Cl)cc2)CC1 | -29.0% | u | u | u | u | 20µM*
COc1ccc(C2c3c(-c4ccccc4O)n[nH]c3C(=O)N2CCc2ccccc2)cc1 (stereo unspecified) | u | 44.3% | u | u | i | u
CCOC(=O)c1ccc(-c2ccc(/C=C(\C#N)c3nc4ccc(C)cc4[nH]3)o2)cc1 | 21.8% | u | -166.5% | u | 3.16µM* | 6.31µM*
CCNC(=O)c1cc2c(-c3cc(OCCN4CCCC4)c(Cl)cc3Cl)nc(N)nc2s1 | x | x | x | x | 18.5% | x
COc1ccccc1Nc1nn2c(=O)c3ccc(C(=O)NCc4cccs4)cc3nc2s1 | -5.4% | 10µM* | 10µM* | 7.94µM* | i | u
CC(C)c1ccc(C2=CC(c3cccc(Cl)c3)n3ncnc3N2)cc1 (stereo unspecified) | -0.9% | 8.1% | u | u | -17.3% | 6.6%
SMILES | pS6 MEF inh | p53null 32C kill | PMP22 txn | S16 F2sN tox | OvCa metastasis | p53null 39C kill
O=S(=O)(c1ccccc1)n1nc(-c2ccc(Cl)cc2)nc1NCc1ccccc1 | 14.7µM* | 19.3% | u | u | i | 8.1%
CSc1ccc(/C=C/c2nc3ccccc3n2S(=O)(=O)c2cccc(Cl)c2)cc1 | 1.1% | 3.16µM* | u | u | u | 3.98µM*
O=C(O)C1=NC(C(=O)O)CC(C=CN2c3cc(O)c(OC4OC(CO)C(O)C(O)C4O)cc3CC2C(=O)O)=C1 (stereo unspecified) | x | x | x | x | -15.4% | x
COc1ccc(Cn2c(C(=O)O)c(CNCc3ccccc3F)c3ccc(OC)cc32)cc1 | 11.7µM* | -16.0% | u | u | i | -29.6%
Cc1ccc(/C=C/c2nc3ccccc3n2S(=O)(=O)c2ccc(Br)cc2)cc1 | 0.5% | 6.31µM* | u | u | i | 22.6%
CCOc1ccccc1NC(=O)c1sc2nc(C)cc(C)c2c1N | 2.8% | -1.4% | u | -1.7% | 9.1% | 3.6%
C[C@]12CC[C@@H]3c4ccc(O)cc4CC[C@H]3[C@H]1CC[C@H]2O | x | x | x | x | -9.5% | x
CC(C)Nc1cc(C(F)(F)F)cc2nc(NC(=O)c3cccnc3)nn12 | x | x | x | x | -0.6% | x
COc1ccc(CCC(=O)Nc2nc3ccc(Cl)cc3s2)cc1OC | x | x | x | x | 17.6% | x
COc1ccc(C)cc1NC(=O)CCNS(=O)(=O)c1cccc2nonc12 | 20.7µM* | -5.5% | -1.1% | 12.0% | i | 9.7%
CCOc1ccc(CNC(=O)c2ccccc2NC(=O)c2nsc3ccccc23)cc1 | u | -29.4% | u | -6.8% | 13.5% | 12.6µM*
Cc1c(Cl)ccc2sc(N3CCN(C(=O)CCS(=O)(=O)c4ccc(F)cc4)CC3)nc12 | -18.5% | 3.1% | 11.9µM* | u | -4.6% | 29.7%

Screens: PubChem BioAssay, National Center for Advancing Translational Sciences (NCATS)
